From PubChem BioAssay
Compounds with a hit are over-represented: about 22% of the library has one in this group of screens.
CYP2C9 activ: human CYP2C9 activators, primary screen, biochemical, luminescence. recombinant CYP2C9, luciferin-H conversion; active compounds read high; factor 1 = untreated enzyme, 0 = blocked. activation factor at 5 µM. 1.4% of 96,000 active. AID 1024, 2008;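 active = activation factor of 2 or more for CYP2C9 at a 5 µM dose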;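 note: 0 = sulfaphenazole-blocked wells and 1 = vehicle-only wells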
Target sequence (P11712 whole entry, looked up): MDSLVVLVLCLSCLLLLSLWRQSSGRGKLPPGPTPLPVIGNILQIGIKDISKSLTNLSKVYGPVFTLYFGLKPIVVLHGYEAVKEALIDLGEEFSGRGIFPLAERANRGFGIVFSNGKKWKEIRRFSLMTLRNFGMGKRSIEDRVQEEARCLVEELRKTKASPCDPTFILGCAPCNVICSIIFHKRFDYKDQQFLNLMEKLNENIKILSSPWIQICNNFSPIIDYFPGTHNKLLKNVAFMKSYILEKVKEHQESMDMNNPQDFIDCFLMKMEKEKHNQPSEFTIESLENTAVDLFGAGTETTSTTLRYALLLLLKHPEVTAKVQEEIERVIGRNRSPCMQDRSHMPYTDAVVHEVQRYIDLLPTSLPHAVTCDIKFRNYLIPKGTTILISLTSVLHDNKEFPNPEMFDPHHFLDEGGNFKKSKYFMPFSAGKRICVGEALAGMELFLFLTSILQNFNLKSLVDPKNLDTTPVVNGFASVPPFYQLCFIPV
Measles CPE: compounds protecting cells from measles virus cytopathic effect, primary screen, measles RdRp inhibitor project, single point, MLSMR library, absorbance; 1.5% of 140,000 active; Measles virus-infected cells, CPE protection; protection (pct of control), % at 4 µM; in the data active = protection mostly above about 24%, no sharp cut-off; inactive = mostly below about 26%
CYP2C19 inhib: blockers of cytochrome P450 2C19 activity – biochemical, luminescence, ADME assay, primary screen; AID 778, 2007; CYP2C19 Supersomes, luciferin-H EGE luminescence, 30 min; inhibition, % at 5 µM; 21% of 96,000 active;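 active = CYP2C19 inhibition above a set limit at 5 µM in the primary screen, cut at about 50% in these data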;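 note: plate controls were negative control wells for no effect and 2.5 mM tranylcypromine positive control for full effect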
CYP2C19 act: human CYP2C19 activators, primary screen, biochemical, luminescence | Cytochrome P450 2C19 (Homo sapiens), P33261 | recombinant CYP2C19, luciferin-H EGE luminescence; active compounds read high; 0 = fully inhibited enzyme, 1 = untreated enzyme | activation factor at 5 µM | 96,000 tested, under 10 active | AID 1025, 2008;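 active = activation factor of at least 2 at 5 µM in the primary screen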;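 note: 0 = wells with 2.5 mM tranylcypromine and 1 = vehicle-only wells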
CYP2C9 inh: blockers of cytochrome P450 2C9 activity – biochemical, luminescence, ADME assay, primary screen. P11712. CYP2C9 Supersomes, luciferin-H conversion. inhibition, % at 5 µM. 20% of 96,000 active. AID 777, 2007;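 active = blocking of liver enzyme CYP2C9 beyond about 50% at 5 µM, limit read from the data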
* = called active by the depositor; nt = no result shown.

SMILES	CYP2C9 activ	Measles CPE	CYP2C19 inhib	CYP2C19 act	CYP2C9 inh
Cn1c(Cn2nnc3ccccc32)nnc1SCC(=O)Nc1ccc2c(c1)OCO2	0.8	5	12	0.9	21
CCNc1oc(COc2cccc(C)c2)nc1C#N	0.5	38*	98*	0	51*
CCN1CCc2c(sc(NC(=S)NC(=O)c3ccccc3)c2C#N)C1	0.5	1	40	0.6	46
COC(=O)c1ccc(N2CCN(S(=O)(=O)c3ccc(Br)cc3)CC2)c([N+](=O)[O-])c1	0.6	30	30	0.7	39
CCOC(=O)C1=C(N)OC2=C(C(=O)CC(C)(C)C2)C1C1CCCCC1 (stereo not drawn)	0.4	3	24	0.8	56*
CCOc1ccccc1C(=O)NC1CC2CCCC(C1)N2Cc1nnnn1Cc1ccco1 (stereo not drawn)	0	3	88*	0.1	98*
COc1ccc(Cc2nnc(NC(=O)CSc3ccccc3)s2)cc1	0.8	21	-1	1	17
Cc1cc(C)nc(-n2nc(C)cc2NC(=O)c2cccc(S(=O)(=O)N3CCOCC3)c2)n1	0.7	4	5	0.9	28
COc1ccccc1C(=O)NCc1ccc2c(c1)OCO2	0.5	0	95*	0	52*
Cc1cc(Cl)ccc1OC(C)C(=O)NCCCCc1ccccc1 (stereo not drawn)	0.4	14	45	0.6	56*
CC(=O)N1N=C(c2ccncc2)OC12CCCCC2	0.4	4	88*	0.1	55*
COc1ccc2nc(C)cc(SCC(=O)N/N=C/c3c(OC)ccc4ccccc34)c2c1	nt	21	nt	nt	nt
COC(=O)CN(c1c(C)cccc1C)S(C)(=O)=O	1	4	56*	0.4	1
CC(=O)c1c(C)[nH]c(C(=O)CSc2nnc(-c3ccccc3)n2Cc2ccc3c(c2)OCO3)c1C	0.8	3	70*	0.3	18
COc1ccc(CCNC(=O)c2ccc(Cl)cc2Cl)cc1	0.9	15	89*	0.1	6
CCOC(=O)c1cc2sc(C)cc2n1CC(=O)N1CCOCC1	1.1	21	65*	0.3	-9
COC(=O)C1=C(C(=O)c2ccc(C)cc2)C(c2ccc(OC)c(OC)c2)n2nnnc2N1 (stereo not drawn)	1.2	6	-9	1.1	-23
CC(NC(=O)CSc1nnc(-c2cc3cc(Cl)ccc3o2)n1C)c1ccccc1 (stereo not drawn)	nt	6	nt	nt	nt
COc1ccc(N(CC(=O)Nc2cccc(SC)c2)S(C)(=O)=O)cc1Cl	0.9	4	59*	0.4	13
CCn1c(NCc2ccc3c(c2)OCO3)nc2ccccc21	0.8	9	73*	0.3	21
CCOC(=O)C1=C(C)Nc2nnnn2C1c1ccc(OC)c(Br)c1 (stereo not drawn)	0.3	17	40	0.6	67*
N=c1c2c(-c3ccccc3)c(-c3ccccc3)n(Cc3ccco3)c2ncn1CCCn1ccnc1	nt	5	nt	nt	nt
CCOC(=O)C(C)Oc1cccc2c(=O)n(CC(=O)Nc3cccc(OC)c3)ccc12 (stereo not drawn)	0.7	10	16	0.8	33
CN(C)S(=O)(=O)N1CCCN(S(=O)(=O)N(C)C)CC1	1.1	23	3	1	-10
Cn1c(COc2ccccc2)nnc1SCc1cc(=O)[nH]c2ccccc12	0.2	28	72*	0.3	77*
SMILES	CYP2C9 activ	Measles CPE	CYP2C19 inhib	CYP2C19 act	CYP2C9 inh
COc1ccc(C(=O)C(OC(=O)CNC(=O)c2ccco2)c2ccccc2)cc1 (stereo not drawn)	0.8	53*	46	0.5	19
CCc1nc2ccccc2n1CC(=O)N1CCN(S(=O)(=O)c2cccc(C(F)(F)F)c2)CC1	1	11	-3	1	2
CCOC(=O)C(O)(C1C(=O)CC(C)(C)CC1=O)C(F)(F)F (stereo not drawn)	0.1	12	0	1	93*
COc1cccc(CNC(=O)C2CCCN(c3nc4ccccc4o3)C2)c1 (stereo not drawn)	0.7	16	28	0.7	27
O=C(O)c1cc2c(s1)CCCC2	1.1	16	-22	1.2	-12
O=C(CSc1ncnc2c1cnn2-c1ccc(Cl)cc1)NCc1ccc2c(c1)OCO2	nt	3	nt	nt	nt
COC(=O)Cc1cn(-c2ncc(C(F)(F)F)cc2Cl)c2ccccc12	0.3	11	74*	0.3	71*
COc1ccc(CN2CCc3ccccc3C2)c(OC)c1OC	1	4	61*	0.4	3
O=C(CSC1=NS(=O)(=O)c2ccccc21)Nc1ccccc1	0.7	6	53*	0.5	32
CCOc1ccc(NC(=O)C2CC(=O)N(c3cc(C)cc(C)c3)C2)cc1 (stereo not drawn)	1.7	2	23	0.8	-72
COCCN1C(=O)c2ccc(C(=O)Nc3nccs3)cc2C1=O	1	30*	7	0.9	0
Cc1occc1-c1nnc(SCC(=O)Nc2ccccc2)n1CCc1ccccc1	0.2	20	92*	0.1	85*
CCn1c(CSc2nc3ccccc3s2)nnc1SCC(=O)c1ccc(O)c(O)c1	0.9	19	37	0.6	14
COc1ccc(S(=O)(=O)N2CCC(O)(c3ccc4c(c3)OCO4)CC2)cc1	1.2	20	3	1	-17
CN(/C(=N/S(=O)(=O)c1ccccc1)c1ccccc1)S(=O)(=O)c1ccccc1	nt	6	nt	nt	nt
c1ccc(COc2ccc(OCCCN3CCCC3)cc2)cc1	nt	23	nt	nt	nt
CCN(CC)C(=O)C1=C(C)Nc2nnnn2C1c1cccnc1 (stereo not drawn)	1	29*	-11	1.1	3
CC(C)(C)C(=O)Nc1ccc(C(=O)N/N=C/c2ccccc2OC(=O)c2ccccc2)cc1	0.6	4	64*	0.4	37
O=C(Nc1ccc(F)cc1)Nc1cc(OCC(F)(F)F)cc(OCC(F)(F)F)c1	nt	2	nt	nt	nt
COc1ccc(CN(Cc2ccc(OC)cc2)S(=O)(=O)c2ccc(-n3cnnn3)c(C)c2)cc1	nt	7	nt	nt	nt
COc1ccc(C(=O)O)cc1S(=O)(=O)Nc1cccc(C)c1	1.1	13	-13	1.1	-10
O=C(CNCc1ccc(Cl)cc1)NCc1ccco1	nt	4	nt	nt	nt
Cc1ccc(C)c(NC(=S)N(CCc2nc3cc(C)c(C)cc3[nH]2)Cc2cccnc2)c1	0.3	7	38	0.6	74*
O=C(NCCO)/C(=C/c1ccc(Br)cc1)NC(=O)c1cccs1	1	20	1	1	-1
CCN(C(=O)C1CCCCC1)c1nnc(-c2cccnc2)s1	0.6	12	40	0.6	40
